The OligoGym collection

Molecular target: FAM178A
Experiment: pooled miR-30 sensor sort-seq; sequence = guide strand
Conditions: shRNA
Note: reference of the scale not given here.

Row | Sequence | sensor-assay potency score (higher = more potent)
1 | TAAGAAGCTAGTGACAACTGGA | 0.82
2 | TATGTCTTCTTGTAGTTGCTTC | 0.216
3 | TATTGAAAAACACAGCTGCTAC | -0.444
4 | TTTAGTTCTCGTTCTCTGCAGT | -0.0234
5 | TAGACAATCTACTTCCTCCATA | -0.597
6 | TATACCATGATCTTCATGGTGC | 0.577
7 | TTTCTTTAGAAATTCCTTGTGC | 0.466
8 | TTTGGTATCATAGATTCTCTTG | -0.0968
9 | TGAATGAATAGTGACTTCCTTC | -0.297
10 | TAGTTTTGTCTCCTTCTCCTTT | -0.485

Molecular target: FAM181A
Experiment: as above
Conditions: shRNA

Row | Sequence | sensor-assay potency score (higher = more potent)
11 | TTAGCAAGACATTCCTCCCTGT | 0.483
12 | ATCTTCACATCACTGTCGGATG | -1.37
13 | AAATCCAGGAGCAGCCTCCTGG | -1.06
14 | TTTTCAGGTAGGGCTCAGCAGC | -1.38
15 | AACAAGAACAACAACTGAGATT | -1.01
16 | TTGATGTCGCTGGACGCCAGGT | -1.09
17 | TAGCAAGACATTCCTCCCTGTA | -0.518
18 | TTTTCTTACCCTCATAGGGAGG | -1.8
19 | TTGCGATGGTCCACGGAGCGGC | -0.977
20 | AAGAACAAGAACAACAACTGAG | 0.506
21 | TCGGATGCCATCACCAGGGGGC | -0.489
22 | TACTTCTGGGAGAAGCGCTTGA | -0.152
